# Data reported in PubChem BioAssay (EPA / NIEHS).
# Records with an inconclusive call do not appear. The source made the active and inactive calls. The calls were made as follows, unless noted: active = hit-call score of the fitted dose curve at least 0.9, where 1 is the maximum; inactive = score below 0.9.
# What was measured:
# [1] = biological target: Estrogen receptor (Homo sapiens) (UniProt P03372); test: OT_ERa_GFPERaERE_0480: Odyssey Thera (OT) 8-hour HeLa Transcription Induction Assay for Estrogen Receptor (AID 2283381)
# In short: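 Human cervical HeLa cells were treated for 8 hours, after which ERE-driven GFP induction was measured by fluorescence microscopy; increases over DMSO baseline defined activity.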
# [2] = biological target: Bile acid receptor (Homo sapiens) (UniProt Q96RI1); test: OT_FXR_FXRSRC1_0480: Odyssey Thera (OT) 8-hour HEK293T Protein-Complementation Assay for Farnesoid X receptor/SRC-1 Co-activator (AID 2283383; active = hit-call score of the fitted dose curve at least 0.9, where 1 is the maximum)
# In short: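 PCA, HEK293T, 8 h compound exposure; FXR–SRC-1 binding reconstitutes split reporter; fluorescence intensity; positive-direction fit vs DMSO.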
# [3] = biological target: Bile acid receptor (Homo sapiens) (UniProt Q96RI1); test: OT_FXR_FXRSRC1_1440: Odyssey Thera (OT) 24-hour HEK293T Protein-Complementation Assay for Farnesoid X receptor/SRC-1 Co-activator (AID 2283384; active = hit-call score of the fitted dose curve at least 0.9, where 1 is the maximum)
# In short: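 Measures ligand-driven FXR–SRC-1 co-activator recruitment in HEK293T via fragment complementation, fluorescence intensity at 24 h. DMSO served as negative control and baseline for gain-of-signal fitting.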
# [4] = biological target: Retinoic acid receptor RXR-alpha (Homo sapiens) (UniProt P19793); test: OT_NURR1_NURR1RXRa_0480: Odyssey Thera (OT) 8-hour HEK293T Protein Complementation Assay for Nurr1/retinoid X receptor (RXR) (AID 2283385; active = hit-call score of the fitted dose curve at least 0.9, where 1 is the maximum)
# In short: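 Interaction of bait and prey reconstitutes a functional reporter, whose fluorescence was measured in HEK293T cells dosed with compound for 8 hours. Signal gain relative to DMSO defined the single endpoint.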
# [5] = biological target: Peroxisome proliferator-activated receptor gamma (Homo sapiens) (UniProt P37231); test: OT_PPARg_PPARgSRC1_0480: Odyssey Thera (OT) 8-hour Protein-Complementation Assay for Peroxisome Proliferator-activated Receptor Gamma / SRC-1 Co-activator (AID 2283387; active = hit-call score of the fitted dose curve at least 0.9, where 1 is the maximum;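 also: nuclear to cytoplasmic split Venus YFP fluorescence ratio reporting PPARg SRC-1 interaction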)
# In short: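 Protein-fragment complementation in HEK293T: Venus YFP halves (residues 1-158, 159-239, mutated to IFP1/IFP2) fused to PPARg/SRC-1. 8 h exposure; N/C ratio at 488 nm; DMSO negative control.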
# [6] = biological target: Peroxisome proliferator-activated receptor gamma (Homo sapiens) (UniProt P37231); test: OT_PPARg_PPARgSRC1_1440: Odyssey Thera (OT) 24-hour Protein-Complementation Assay for Peroxisome Proliferator-activated Receptor Gamma/ SRC-1 Co-activator (AID 2283388; active = hit-call score of the fitted dose curve at least 0.9, where 1 is the maximum;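 also: nuclear to cytoplasmic ratio of reconstituted Venus YFP fluorescence in fixed imaged cells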)
# In short: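 Cells carrying the PPARg/SRC-1 fragment-complementation reporter receive compound for 24 hours, are fixed and counterstained with Draq5, then imaged. Increased nuclear relative to cytoplasmic YFP fluorescence above DMSO baseline indicates binding activity.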
# [7] = read-out: Tumor necrosis factor receptor superfamily member 6 (Homo sapiens) (UniProt P25445); test: LTEA_HepaRG_FAS: Life Technologies and Expression Analysis (LTEA) Assay for Fas cell surface death receptor (FAS) using HepaRG (AID 2283447); conditions: mRNA level, 48 h; actives raise or lower the signal
# In short: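 Differentiated human HepaRG cells, pre-cultured 48 h, were exposed in duplicate for 48 h to 8-point half-log concentrations (top 100 uM, 0.5% DMSO) in serum-free induction medium; FAS mRNA measured by qRT-PCR, normalized to ACTB/GAPDH/POLR2A, bidirectional fit versus DMSO.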
# [8] = read-out: Fatty acid synthase (Homo sapiens) (UniProt P49327); test: LTEA_HepaRG_FASN: Life Technologies and Expression Analysis (LTEA) Assay for Fatty Acid Synthase (FASN) using HepaRG (AID 2283448); conditions: mRNA level, 48 h; actives raise or lower the signal
# In short: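 Cells were plated, cultured 48 h, switched to serum-free induction medium, then dosed in duplicate (max 100 uM, half-log dilutions, 0.5% DMSO) for 48 h. RNA was then isolated and FASN quantified by qRT-PCR.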
# [9] = read-out: Cyclin D2 (CCND2), CCND2 (gene 894); test: LTEA_HepaRG_CCND2: Life Technologies and Expression Analysis (LTEA) Assay for Cyclin D2 (CCND2) using HepaRG (AID 2283449); conditions: mRNA level, 48 h; actives raise or lower the signal;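 also: CCND2 transcript measured by TaqMan qRT-PCR and normalised to three housekeeping genes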
# In short: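 In this HepaRG study, an eight-point concentration series (max 100 uM, 0.5% DMSO) is applied for 48 h. CCND2 mRNA change is derived by qRT-PCR normalised to ACTB, GAPDH and POLR2A.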
# [10] = read-out: Cyclin Dependent Kinase Inhibitor 1A (CDKN1A), CDKN1A (gene 1026); test: LTEA_HepaRG_CDKN1A: Life Technologies and Expression Analysis (LTEA) Assay for Cyclin Dependent Kinase Inhibitor 1A (CDKN1A) using HepaRG (AID 2283450); conditions: mRNA level, 48 h; actives raise or lower the signal
# In short: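 Gain or loss of CDKN1A transcript is scored by bidirectional fitting against 0.5% DMSO vehicle. Human HepaRG cultures receive chemicals for 48 h across an 8-point series peaking at 100 uM; expression comes from qRT-PCR.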
# [11] = biological target: Estrogen receptor (Homo sapiens) (UniProt P03372); test: OT_ERa_GFPERaERE_0120: Odyssey Thera (OT) 2-hour HeLa Transcription Induction Assay for Estrogen Receptor (AID 2283382; active = hit-call score of the fitted dose curve at least 0.9, where 1 is the maximum)
# In short: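 Cells (human cervical HeLa) receive compound, incubate 2 hours, then are imaged for fluorescent reporter induction. Images are quantified by high content analysis, and activity is fitted as gain of signal against DMSO.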
# [12] = CEETOX_H295R_11DCORT: CeeTox H295R High-throughput Steroidogenesis Assay for 11-Deoxycortisol (11DCORT) (AID 2283432); conditions: actives raise or lower the signal;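 as to AC50: human adrenal H295R cells prestimulated with 10 µM forskolin for 48 h; 11-deoxycortisol secreted into the medium measured by LC-MS/MS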
# In short: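 Adrenal carcinoma line H295R, run per OECD 456 with minor changes, was forskolin-stimulated (10 uM, 48 h) before a 48 h chemical exposure at 0.1% DMSO. Secreted 11-deoxycortisol was quantified by HPLC-MS/MS.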
# [13] = CEETOX_H295R_OHPREG: CeeTox H295R High-throughput Steroidogenesis Assay for OH-Pregnenolone (OHPREG) (AID 2283434); conditions: actives raise or lower the signal
# In short: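 Readout: HPLC-MS/MS of 17alpha-hydroxypregnenolone in medium after 48 h chemical exposure of H295R cells pretreated with forskolin. Values fitted bidirectionally relative to DMSO; chemicals reducing viability to 20–70% were retested after 10-fold dilution.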
# [14] = CEETOX_H295R_OHPROG: CeeTox H295R High-throughput Steroidogenesis Assay for OH-Progesterone (OHPROG) (AID 2283435); conditions: actives raise or lower the signal;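 as to AC50: human adrenal H295R cells primed 48 h with 10 µM forskolin; 17alpha-hydroxyprogesterone secreted into medium measured by HPLC-MS/MS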
# In short: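 Steps: seed H295R cells and adhere overnight; stimulate with 10 uM forskolin for 48 h; replace with chemical-containing medium (0.1% DMSO) for 48 h; extract medium with MTBE; quantify 17alpha-hydroxyprogesterone by reverse-phase C18 HPLC-MS/MS against a 7-point curve.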
# [15] = CEETOX_H295R_CORTIC: CeeTox H295R High-throughput Steroidogenesis Assay for Corticosterone (CORTIC) (AID 2283437); conditions: actives raise or lower the signal;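 also: corticosterone secreted into medium quantified by mass spectrometry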;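 as to AC50: human H295R adrenal cells prestimulated with forskolin before chemical exposure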
# In short: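 Steps: seed H295R, adhere overnight; 10 uM forskolin 48 h; replace with chemical (0.1% DMSO) 48 h; extract medium with MTBE; quantify corticosterone by HPLC-MS/MS; score bidirectionally vs DMSO.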
# [16] = CEETOX_H295R_CORTISOL: CeeTox H295R High-throughput Steroidogenesis Assay for Cortisol (AID 2283438); conditions: actives raise or lower the signal
# In short: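 Cortisol synthesis by H295R cells is measured 48 h after chemical dosing, following a 48 h stimulation with 10 uM forskolin. Hormone is extracted and quantified by HPLC-MS/MS, and activity is fitted bidirectionally against the DMSO control.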
# [17] = CEETOX_H295R_DOC: CeeTox H295R High-throughput Steroidogenesis Assay for DOC (AID 2283439); conditions: actives raise or lower the signal
# In short: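 Steps: seed H295R, adhere overnight; 10 uM forskolin 48 h; replace with chemical medium (0.1% DMSO) 48 h; collect medium, MTBE extraction, HPLC-MS/MS for DOC. Viability then checked by MTT; cytotoxic chemicals diluted until viability ≥70%.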
# [18] = CEETOX_H295R_ESTRONE: CeeTox H295R High-throughput Steroidogenesis Assay for Estrone (AID 2283441); conditions: actives raise or lower the signal
# In short: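 Estrone secreted into medium quantified by LC-MS/MS after dansyl chloride derivatization, following 48 h chemical exposure (0.1% DMSO final) of forskolin-prestimulated (10 uM, 48 h) H295R cells; gain or loss fitted against DMSO; MTT viability in same wells.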
# Chain of Estrogen receptor (Homo sapiens) (P03372 whole entry, looked up): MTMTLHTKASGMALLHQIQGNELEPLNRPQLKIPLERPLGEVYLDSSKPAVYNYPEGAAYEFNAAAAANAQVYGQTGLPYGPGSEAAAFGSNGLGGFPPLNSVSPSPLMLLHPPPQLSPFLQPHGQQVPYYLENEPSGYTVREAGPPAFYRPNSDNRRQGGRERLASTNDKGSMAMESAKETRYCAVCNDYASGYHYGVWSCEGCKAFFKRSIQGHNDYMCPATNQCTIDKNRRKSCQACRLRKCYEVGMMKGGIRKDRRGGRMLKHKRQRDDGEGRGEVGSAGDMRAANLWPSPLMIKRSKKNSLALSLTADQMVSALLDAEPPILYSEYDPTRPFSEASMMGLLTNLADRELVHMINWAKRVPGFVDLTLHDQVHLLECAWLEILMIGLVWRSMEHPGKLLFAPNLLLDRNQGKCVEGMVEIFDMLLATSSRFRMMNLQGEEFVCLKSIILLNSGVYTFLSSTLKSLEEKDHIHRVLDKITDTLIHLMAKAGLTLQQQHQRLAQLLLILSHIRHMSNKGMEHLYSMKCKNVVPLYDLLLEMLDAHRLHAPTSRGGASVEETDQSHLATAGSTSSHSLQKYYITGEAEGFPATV
# Chain of Retinoic acid receptor RXR-alpha (Homo sapiens) (P19793 whole entry, looked up): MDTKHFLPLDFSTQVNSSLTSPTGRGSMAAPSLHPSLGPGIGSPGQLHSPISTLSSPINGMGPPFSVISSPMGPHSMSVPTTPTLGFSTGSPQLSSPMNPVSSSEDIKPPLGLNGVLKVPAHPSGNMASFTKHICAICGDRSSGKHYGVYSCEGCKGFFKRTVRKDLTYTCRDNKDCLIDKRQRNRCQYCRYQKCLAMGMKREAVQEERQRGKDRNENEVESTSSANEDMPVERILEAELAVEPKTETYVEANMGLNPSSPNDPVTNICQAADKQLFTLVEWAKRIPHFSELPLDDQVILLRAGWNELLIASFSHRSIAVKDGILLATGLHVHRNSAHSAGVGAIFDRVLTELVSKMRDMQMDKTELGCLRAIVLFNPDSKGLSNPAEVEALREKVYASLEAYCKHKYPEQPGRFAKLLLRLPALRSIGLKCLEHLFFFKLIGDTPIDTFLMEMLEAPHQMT
# Chain of Peroxisome proliferator-activated receptor gamma (Homo sapiens) (P37231 whole entry, looked up, the tested form may be a part): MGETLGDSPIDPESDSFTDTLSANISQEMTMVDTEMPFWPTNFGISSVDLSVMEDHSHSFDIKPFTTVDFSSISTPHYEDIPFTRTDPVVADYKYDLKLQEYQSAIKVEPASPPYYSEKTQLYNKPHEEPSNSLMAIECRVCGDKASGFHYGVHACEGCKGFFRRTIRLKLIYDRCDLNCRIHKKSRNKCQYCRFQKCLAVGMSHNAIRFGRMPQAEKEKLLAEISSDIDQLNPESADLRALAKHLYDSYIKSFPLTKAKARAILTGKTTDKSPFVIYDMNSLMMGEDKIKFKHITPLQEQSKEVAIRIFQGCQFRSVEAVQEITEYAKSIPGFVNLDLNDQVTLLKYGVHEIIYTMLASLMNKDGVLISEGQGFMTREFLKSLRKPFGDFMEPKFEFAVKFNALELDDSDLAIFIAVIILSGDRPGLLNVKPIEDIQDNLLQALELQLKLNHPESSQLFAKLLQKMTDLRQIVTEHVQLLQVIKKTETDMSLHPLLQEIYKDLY
# Chain of Fatty acid synthase (Homo sapiens) (P49327 whole entry, looked up): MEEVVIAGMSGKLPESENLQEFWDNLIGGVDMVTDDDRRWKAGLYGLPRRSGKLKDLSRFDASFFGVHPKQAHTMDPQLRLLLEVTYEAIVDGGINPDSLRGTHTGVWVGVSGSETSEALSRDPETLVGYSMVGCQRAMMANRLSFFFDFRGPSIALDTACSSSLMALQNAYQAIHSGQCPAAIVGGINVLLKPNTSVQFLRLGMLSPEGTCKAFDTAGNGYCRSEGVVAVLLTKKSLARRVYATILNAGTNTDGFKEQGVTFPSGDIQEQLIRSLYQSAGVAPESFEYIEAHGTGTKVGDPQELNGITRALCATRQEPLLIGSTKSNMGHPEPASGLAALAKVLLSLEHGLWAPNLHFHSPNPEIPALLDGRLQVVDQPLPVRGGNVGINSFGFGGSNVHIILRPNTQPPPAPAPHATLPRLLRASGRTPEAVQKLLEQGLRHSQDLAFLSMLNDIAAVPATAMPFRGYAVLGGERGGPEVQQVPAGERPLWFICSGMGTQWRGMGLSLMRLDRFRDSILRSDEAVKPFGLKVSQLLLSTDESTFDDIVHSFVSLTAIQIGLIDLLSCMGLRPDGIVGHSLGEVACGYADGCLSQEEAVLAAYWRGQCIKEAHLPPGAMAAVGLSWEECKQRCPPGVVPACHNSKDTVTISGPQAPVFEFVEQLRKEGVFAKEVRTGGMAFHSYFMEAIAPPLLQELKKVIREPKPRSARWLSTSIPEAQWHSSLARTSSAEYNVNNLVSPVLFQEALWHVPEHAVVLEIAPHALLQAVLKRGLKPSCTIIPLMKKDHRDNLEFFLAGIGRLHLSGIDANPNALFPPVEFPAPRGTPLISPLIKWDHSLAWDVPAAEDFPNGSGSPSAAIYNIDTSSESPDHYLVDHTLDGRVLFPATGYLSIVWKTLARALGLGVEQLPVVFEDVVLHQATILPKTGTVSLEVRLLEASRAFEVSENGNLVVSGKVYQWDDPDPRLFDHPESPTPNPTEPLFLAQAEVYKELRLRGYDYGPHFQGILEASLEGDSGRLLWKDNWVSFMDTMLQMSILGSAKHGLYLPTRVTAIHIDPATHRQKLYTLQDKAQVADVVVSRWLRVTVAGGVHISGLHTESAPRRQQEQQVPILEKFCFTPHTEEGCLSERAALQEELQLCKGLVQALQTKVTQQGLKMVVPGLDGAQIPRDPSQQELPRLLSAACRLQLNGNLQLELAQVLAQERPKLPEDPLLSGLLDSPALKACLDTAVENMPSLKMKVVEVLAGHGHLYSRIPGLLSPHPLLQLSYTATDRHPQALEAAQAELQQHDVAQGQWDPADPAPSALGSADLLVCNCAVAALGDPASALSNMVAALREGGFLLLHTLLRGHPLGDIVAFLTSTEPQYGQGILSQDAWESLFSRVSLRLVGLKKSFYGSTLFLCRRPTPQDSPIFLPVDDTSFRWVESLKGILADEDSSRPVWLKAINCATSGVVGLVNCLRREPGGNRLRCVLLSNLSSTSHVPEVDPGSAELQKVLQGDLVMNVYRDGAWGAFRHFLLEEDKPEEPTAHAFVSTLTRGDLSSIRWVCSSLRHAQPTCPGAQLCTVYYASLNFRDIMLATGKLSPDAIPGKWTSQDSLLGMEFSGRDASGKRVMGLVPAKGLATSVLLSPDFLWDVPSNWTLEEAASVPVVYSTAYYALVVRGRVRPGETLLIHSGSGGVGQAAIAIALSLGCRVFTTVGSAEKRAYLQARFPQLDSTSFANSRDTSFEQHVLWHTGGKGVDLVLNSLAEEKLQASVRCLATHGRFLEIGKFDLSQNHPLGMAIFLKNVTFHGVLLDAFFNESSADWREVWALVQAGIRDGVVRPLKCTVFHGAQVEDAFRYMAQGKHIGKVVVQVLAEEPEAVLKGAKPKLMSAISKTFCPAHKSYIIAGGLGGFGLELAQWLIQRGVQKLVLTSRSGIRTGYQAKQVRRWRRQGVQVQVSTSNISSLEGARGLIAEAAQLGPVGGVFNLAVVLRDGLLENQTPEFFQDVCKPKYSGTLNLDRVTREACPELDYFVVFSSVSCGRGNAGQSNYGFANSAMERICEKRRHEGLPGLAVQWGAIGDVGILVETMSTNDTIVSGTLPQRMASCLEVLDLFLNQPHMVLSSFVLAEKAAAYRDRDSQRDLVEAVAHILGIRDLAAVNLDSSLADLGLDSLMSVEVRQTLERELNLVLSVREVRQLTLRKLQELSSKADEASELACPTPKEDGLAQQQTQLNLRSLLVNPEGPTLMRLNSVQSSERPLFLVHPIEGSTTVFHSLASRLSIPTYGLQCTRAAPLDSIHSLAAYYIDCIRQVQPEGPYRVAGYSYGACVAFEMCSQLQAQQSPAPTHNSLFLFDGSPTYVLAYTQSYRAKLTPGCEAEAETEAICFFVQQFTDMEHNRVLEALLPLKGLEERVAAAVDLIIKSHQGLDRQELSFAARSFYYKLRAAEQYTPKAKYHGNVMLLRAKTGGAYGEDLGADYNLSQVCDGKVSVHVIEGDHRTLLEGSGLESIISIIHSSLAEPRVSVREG
# Chain of Bile acid receptor (Homo sapiens) (Q96RI1 whole entry, looked up, the tested form may be a part): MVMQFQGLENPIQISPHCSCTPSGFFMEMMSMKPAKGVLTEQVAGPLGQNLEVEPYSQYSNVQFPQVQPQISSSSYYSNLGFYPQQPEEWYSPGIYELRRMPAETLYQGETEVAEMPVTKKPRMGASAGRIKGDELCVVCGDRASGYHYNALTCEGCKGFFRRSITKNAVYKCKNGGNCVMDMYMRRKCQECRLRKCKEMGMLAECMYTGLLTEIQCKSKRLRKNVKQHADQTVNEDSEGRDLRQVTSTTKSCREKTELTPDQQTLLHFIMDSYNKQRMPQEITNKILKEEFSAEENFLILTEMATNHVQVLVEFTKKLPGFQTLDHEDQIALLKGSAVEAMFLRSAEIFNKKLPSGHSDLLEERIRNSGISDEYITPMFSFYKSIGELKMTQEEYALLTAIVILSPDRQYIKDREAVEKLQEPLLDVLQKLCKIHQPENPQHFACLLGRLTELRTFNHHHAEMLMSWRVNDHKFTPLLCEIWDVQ
compound,measurement,setting,value
Cc1ccccc1Cl,outcome,[1],inactive
same,outcome,[2],inactive
same,outcome,[3],inactive
same,outcome,[4],inactive
same,outcome,[5],inactive
same,outcome,[6],inactive
same,outcome,[7],inactive
same,outcome,[8],inactive
same,outcome,[9],inactive
same,outcome,[10],inactive
NC(=O)Cn1c(=O)cc(CCN2CCN(c3nccc4sccc34)CC2)c2ccc(F)cc21,outcome,[11],inactive
same,outcome,[2],inactive
same,outcome,[3],inactive
same,outcome,[5],inactive
same,outcome,[6],inactive
same,AC50,[12],27.6 µM (active)
same,AC50,[13],25 µM (active)
same,AC50,[14],7.83 µM (active)
same,AC50,[15],4.46 µM (active)
same,AC50,[16],25 µM (active)
same,AC50,[17],16.9 µM (active)
same,outcome,[7],inactive
same,AC50,[8],29.5 µM (active)
same,outcome,[9],inactive
same,AC50,[10],50 µM (active)
Cc1cc(=O)[nH]c(=S)[nH]1,outcome,[1],inactive
same,outcome,[2],inactive
same,outcome,[3],inactive
same,outcome,[4],inactive
same,outcome,[5],inactive
same,outcome,[6],inactive
same,outcome,[7],inactive
same,outcome,[8],inactive
same,outcome,[9],inactive
same,outcome,[10],inactive
c1cc(-c2ccncc2)ccn1,outcome,[1],inactive
same,outcome,[5],inactive
same,outcome,[6],inactive
same,outcome,[12],inactive
same,outcome,[13],inactive
same,outcome,[14],inactive
same,outcome,[15],inactive
same,outcome,[16],inactive
same,outcome,[17],inactive
same,outcome,[18],inactive
same,outcome,[7],inactive
same,outcome,[8],inactive
same,outcome,[9],inactive
same,outcome,[10],inactive
